In the library only some 6.6% were active in any assay of this set; here they are far more common.
Mtb FBA inh: Mtb FBA enzyme inhibitors, primary screen, biochemical, fluorescence, strain H37Rv; Fructose-bisphosphate aldolase (Mycobacterium tuberculosis (strain ATCC 25618 / H37Rv)), …; purified M. tuberculosis FBA, fluorescence read-out; inhibition, % at 1 µM; actives 2.3% (n = 360,000); AID 588726, 2011; in the data active means inhibition above about 27%;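 further: 0% = vehicle and 100% = reference inhibitor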
BoNT F protease: BoNT/F light chain protease inhibitors, primary screen, biochemical, flow cytometry, MLPCN library; Botulinum neurotoxin type F light chain protease (Clostridium botulinum); Multiplex microsphere protease cleavage assay; inhibition, % at 10 µM; actives 0.22% (n = 360,000); in the data active means inhibition above about 35%, passing the limit was not always enough; inconclusive means no clear call, values can overlap the other calls; further: plate controls were buffer without enzyme for full effect and enzyme alone for no effect
Anthrax LF inh2: Bacillus anthracis LF protease inhibitors, primary screen, biochemical, multiplex microsphere, MLPCN library. Lethal factor (Bacillus anthracis), P15917. multiplex microsphere protease cleavage assay. inhibition, % at 10 µM. actives 0.12% (n = 360,000). AID 588501, 2011; further: plate controls were buffer without enzyme for full effect and enzyme alone for no effect
Target sequence (P15917 whole entry, looked up): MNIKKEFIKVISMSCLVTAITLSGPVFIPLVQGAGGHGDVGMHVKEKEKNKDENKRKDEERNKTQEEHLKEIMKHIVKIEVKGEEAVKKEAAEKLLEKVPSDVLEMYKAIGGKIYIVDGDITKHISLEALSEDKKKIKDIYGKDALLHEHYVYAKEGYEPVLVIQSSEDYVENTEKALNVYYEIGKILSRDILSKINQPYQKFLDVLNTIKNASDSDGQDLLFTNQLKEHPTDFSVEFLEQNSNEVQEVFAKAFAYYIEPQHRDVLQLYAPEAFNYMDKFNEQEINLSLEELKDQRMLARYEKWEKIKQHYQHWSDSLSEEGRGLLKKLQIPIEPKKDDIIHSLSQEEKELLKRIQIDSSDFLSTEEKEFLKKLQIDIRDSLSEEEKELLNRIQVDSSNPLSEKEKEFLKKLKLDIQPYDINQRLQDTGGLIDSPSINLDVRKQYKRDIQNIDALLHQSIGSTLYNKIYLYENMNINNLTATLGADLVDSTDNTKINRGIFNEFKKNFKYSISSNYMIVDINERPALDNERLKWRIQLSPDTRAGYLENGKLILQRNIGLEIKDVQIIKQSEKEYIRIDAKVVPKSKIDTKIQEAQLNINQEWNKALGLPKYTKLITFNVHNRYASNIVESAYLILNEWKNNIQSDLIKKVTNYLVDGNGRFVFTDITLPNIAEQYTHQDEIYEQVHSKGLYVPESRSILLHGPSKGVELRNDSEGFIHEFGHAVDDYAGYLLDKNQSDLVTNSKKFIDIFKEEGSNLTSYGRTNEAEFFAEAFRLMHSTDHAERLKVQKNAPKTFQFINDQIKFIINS
Autofluor counter: flagged as autofluorescent in microsphere protease counterscreen. fluorescence intensity (concentration not given with the values). AID 624483. actives 3.1% (n = 360,000). compound autofluorescence counterscreen, microsphere flow cytometry; stronger effect = higher value; in the data active means fluorescence intensity above about 16000; inconclusive means no clear call, values can overlap the other calls
GDH-TPI inh: GDH-TPI coupling enzyme inhibitors, primary screen, artefact control for M. tuberculosis FBA inhibitor project, biochemical, absorbance, full deck; GDH-TPI coupled enzyme counterscreen, NADH absorbance; inhibition, % at 4.8 µM; actives 1.2% (n = 360,000); in the data active means inhibition above about 30%;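 further: 0% = DMSO wells and 100% = wells lacking the enzyme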
BoNT A protease: BoNT/A light chain protease inhibitors, primary screen, biochemical, flow cytometry, MLPCN library; actives 0.17% (n = 360,000); inhibition, % at 10 µM; multiplex microsphere protease substrate cleavage; Botulinum neurotoxin type A light chain protease (Clostridium botulinum A str. ATCC 3502); further: plate controls were buffer without enzyme for full effect and enzyme alone for no effect
The depositor's hits bear a star; ? = inconclusive; . = not tested or not shown; + = active, no number. Unless noted, no stated cut-off is given here; in the data, active means inhibition above about 30%; inconclusive means no clear call, values can overlap the other calls; inactive means below that.

SMILES | Mtb FBA inh | BoNT F protease | Anthrax LF inh2 | Autofluor counter | GDH-TPI inh | BoNT A protease
COc1ccc(-c2cc3c(=O)n(CC(=O)Nc4ccc(Cl)cc4)ncn3n2)cc1 | 2 | -3 | 0 | 5178 | 5 | -1
CCC(=O)N1CCN(c2ccc(Cl)cc2NC(=O)c2ccc(Br)o2)CC1 | 1 | 1 | 1 | 22198* | -8 | 2
CCC(C)NC(=O)c1ccc2nc(-c3ccc(OC)c(OC)c3)c(-c3ccc(OC)c(OC)c3)nc2c1 (configuration not stated) | -1 | -7 | 0 | 3049 | 4 | 18
Cc1cccc(S(=O)(=O)NC(=O)C2(C)CCN2C(=O)CCC2CCCC2)c1 (configuration not stated) | 0 | -5 | -5 | 3789 | 7 | 0
CC1=C(C(=O)OC2CCCC2)C(c2ccc(C)o2)C2=C(CC(c3cccs3)CC2=O)N1 (configuration not stated) | 0 | -3 | -5 | 22029* | 17 | -1
COc1ccc(-c2nc(CS(=O)(=O)CC(=O)NCCc3cc(OC)ccc3OC)c(C)o2)cc1 | -3 | -2 | -3 | 17109* | 10 | -2
C[C@H]1CC[C@@]2(O[C@H](CCO)C[C@H](O)[C@H]2O)O1 | 2 | 3 | 0 | 3961 | 6 | 0
COc1ccc(NC(=O)c2ccccc2C)c(OC)c1 | 2 | 2 | -2 | 16437* | -1 | -1
COc1ccc(-c2nc3ccc(C(=O)NCCCN4CCOCC4)cc3nc2-c2ccc(OC)cc2)cc1 | 5 | 5 | 1 | 5392 | -7 | 4
Cc1noc(C)c1CSCC(=O)Oc1ccc(N(C)S(=O)(=O)c2ccc(Cl)cc2)cc1 | -1 | -7 | 0 | ? | 3 | 2
Cc1onc(-c2c(F)cccc2Cl)c1C(=O)Nc1nnc(C(F)(F)F)s1 | 3 | -8 | -4 | 5391 | -6 | -5
COC(=O)c1ccccc1OS(=O)(=O)N(C)C | 2 | 1 | 1 | 2026 | 10 | 0
Cc1c(CCC(=O)NCCCCCC(=O)O)c(=O)oc2cc3occ(-c4ccccc4)c3cc12 | 7 | 1 | 3 | 3654 | 10 | -2
CCN(CC)c1ccc(/C=N\NC(N)=O)cc1 | 26 | -8 | -2 | 2487 | 48* | 0
CCNc1ccc(Br)cc(C(=O)/C=C/c2ccccc2Cl)c1=O | -2 | 19 | 45* | 16998* | -3 | 52*
O=C(/C=C/c1ccco1)Nc1ccccn1 | 0 | 4 | 0 | 10772 | 73* | 2
COc1cccc(-c2cc(C(=O)NCCN3CCOCC3)no2)c1 | 1 | -5 | 0 | 17375* | 3 | -3
Cc1ccc(C)c(NC(=S)NCC(c2ccccc2)N(C)C)c1 (configuration not stated) | -4 | -1 | -3 | 3900 | -6 | 0
O=C(CC1(O)C(=O)Nc2ccc(Br)cc21)c1ccccc1 (configuration not stated) | 2 | -1 | -1 | 3775 | -5 | 0
CCN1CCN(C(CNS(=O)(=O)c2ccc(Cl)cc2)c2ccccc2)CC1 (configuration not stated) | 4 | 8 | 1 | 4667 | 2 | -2
CCCCc1cc(=O)oc2cc(OCC(=O)N[C@@H](Cc3ccccc3)C(=O)O)ccc12 | 19 | -14 | -6 | 4373 | 19 | -1
CCCC(=O)Nc1cc(S(=O)(=O)N(CC)CC)ccc1Cl | 5 | -6 | 0 | 2550 | 10 | 1
O=C(NC1CCCC1)c1csc2c1CCCC2 | -1 | 6 | -2 | 19286* | -1 | 5
CCOc1cc(C(c2c(C)[nH][nH]c2=O)c2c(C)[nH][nH]c2=O)ccc1OCc1ccc([N+](=O)[O-])cc1 | 4 | -6 | 0 | 22205* | 9 | 0
COCCNC(=O)CN1CCC(NC(=O)Nc2ccc(C(F)(F)F)cc2)CC1 | 0 | -5 | -3 | 23251* | 4 | -1
SMILES | Mtb FBA inh | BoNT F protease | Anthrax LF inh2 | Autofluor counter | GDH-TPI inh | BoNT A protease
CCOCCC(=O)Nc1ccc2c(c1)c(=O)n(C)n2CC=C(C)C | + | -9 | -1 | 3008 | 12 | 0
O=C(O)CSc1ncccc1C(=O)O | 0 | -3 | -4 | 2554 | 9 | 0
CCOC(=O)CNC(=O)N(CCOC)CC1CCCN(C2Cc3ccccc3C2)C1 (configuration not stated) | + | 6 | -5 | 3178 | -8 | 4
CS(=O)(=O)N(Cc1ccccc1)c1ccc(C(=O)NCc2ccccc2)cc1 | 0 | 4 | -11 | 22531* | 6 | 2
O=C(CSc1nnc(-c2ccccc2)n1-c1ccccc1)c1cccs1 | -1 | -6 | -1 | 21163* | -4 | ?
CCn1c(-c2cccnc2Cl)nc2cc(Cl)c(Cl)cc21 | 4 | 0 | -2 | 23561* | 2 | ?
COCCCN1C(=O)C(=O)/C(=C(/O)c2ccc(S(=O)(=O)N3CCOCC3)cc2)C1c1ccc(OC)cc1 (configuration not stated) | 2 | 2 | 1 | 5270 | 16 | 0
Cc1[nH]n2c(=O)c3c(nc2c1-c1ccccc1)CCCC3 | 5 | 28 | -5 | 4447 | 4 | 2
CCCc1nc2c(sc3nc4c(cc32)COC(C)(C)C4)c(=O)n1CCN(CC)CC | 1 | -4 | -4 | 4351 | -3 | -1
COc1cccc(/C=N/Nc2ncnc(Cl)c2N)c1O | -4 | -4 | -1 | 2017 | 32* | -1
Cc1ccc(S(=O)(=O)c2nnn3c2nc(NCCCN2CCCC2=O)c2ccccc23)cc1C | 31* | -1 | -2 | 6153 | 3 | -1
COc1ccc(CSc2nc(C)cc(=O)[nH]2)cc1Br | 4 | 2 | 0 | 23006* | 9 | 0
O=C(O)COc1c(-c2ccccc2)oc2ccccc2c1=O | 2 | -2 | -2 | 10502 | 10 | 0
Cc1c(C(=O)N2CCC[C@H]2CO)oc2c(F)cccc12 | 2 | ? | -8 | 3169 | 20 | 4
O=S1(=O)CCN(OCc2ccc(Cl)cc2)CC1 | -2 | -12 | 5 | ? | -1 | -4
COC(=O)/C(=C\c1c[nH]c2ccccc12)NC(C)=O | 1 | 0 | -1 | 3100 | 39* | 1
CN(C)c1ncnc2c1ncn2[C@H]1CN(Cc2cccnc2)C[C@@H](CO)O1 | 1 | 0 | -4 | 2880 | 5 | 0
COc1cc(/C=N/N=C2/SCC(=O)N2c2ccc(O)cc2)ccc1O | -2 | -3 | 4 | 4780 | 16 | -1
N#Cc1ccc(C(=O)N/N=C/c2cn(CC(=O)O)c3ccccc23)c(F)c1 | -6 | 2 | 1 | 8260 | 36* | -1
CN1OC[C@@H]2CN[C@H](c3cccc(Oc4ccccc4)c3)C[C@@H]21 | 3 | -9 | 8 | 4070 | -10 | 0

Assay outcomes (PubChem)
